Data as given in PubChem BioAssay AID1159580 (chemical genetic matrix, 2015).
Hit rate of the full screen: of about 5,500 compounds, about 2,000 (36%) were called active. Another 18% or so got no clear call; they are omitted. Rule as the data show it: active = normalized growth mostly below about 0.91 (no sharp cut-off); inconclusive = no clear call, values can overlap the other calls; inactive = mostly above about 0.92. The list shows a part of the results.

Test: chemical genetic growth profiling, strain panel (AID 1159580);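 also: tested at 20 µM; growth read once vehicle control cultures reached saturation at 30 °C; 1 = growth at the plate median or of vehicle wells; lower values mean less growth of the strain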
Settings: S. cerevisiae deletion strains, growth OD

Measured: normalized growth

C=CCN1CC[C@]23c4c5ccc(O)c4O[C@H]2/C(=N\NC(=O)c2ccccc2)CC[C@@]3(O)[C@H]1C5
inactive: locus YAL013W, strain DEP1, active compounds read low 0.989 | locus YAL040C, strain CLN3, active compounds read low 1.06 | locus YCL061C, strain MRC1 (second series), active compounds read low 0.987 | locus YDR363W, strain ESC2, active compounds read low 0.998 | locus YER002W, strain NOP16, active compounds read low 1.03 | locus YGR078C, strain PAC10, active compounds read low 0.985 | locus YNL153C, strain GIM3, active compounds read low 0.983 | locus YNL175C, strain NOP13, active compounds read low 0.993 | locus YNL197C, strain WHI3, active compounds read low 0.996 | locus YNL224C, strain SQS1, active compounds read low 1 | locus YOR083W, strain WHI5 (second series), active compounds read low 0.991 | locus YPL241C, strain CIN2, active compounds read low 0.996
